Measurements from PubChem BioAssay.
Activity calls are given as the source filed them.

Assay: plasmodial surface anion channel blockers, osmotic lysis – cell-based, P. falciparum Indochina, OD700, 2 h, primary screen (AID 1155);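 further: lysis reports solute entry through the parasite surface anion channel PSAC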
Conditions: P. falciparum Indochina infected erythrocytes, higher = more signal, called active from +8 up or from −8 down

z-score, inactive:
CCOC(=O)C1CCCCN1 (stereo not drawn) 0.0175
C=C(/C(=C/C[C@H](OC(=O)c1ccncc1)c1ccc(CO)o1)c1cc(C(=O)OC)ccc1OC)C(C)C 0.365
COC(=O)[C@@]1(Cc2ccccc2)[C@H]2c3cc(C(=O)N(C)C)n(CCN4CNCC4=O)c3C[C@H]2CN1C(=O)c1ccccc1 0.759
O=C1O[C@H](c2ccccc2)[C@H](c2ccccc2)N2[C@H]1[C@@H](C(=O)Nc1nc3ccccc3s1)[C@]1(C(=O)Nc3ccc(C#CC4(O)CCCCCC4)cc31)[C@H]2c1ccccc1OCCO 3.35
CCOC(=O)C[C@H]1[C@H](OC(=O)c2ccccc2-c2ccccc2)[C@@H](NC(=O)C2CCCCC2)c2cc(OCCCO)ccc2N1C(=O)Cc1ccc(OC)cc1 0.664
CN(C)CCCNC(=O)[C@@]1(C)c2ccccc2C(=O)N(Cc2ccccc2)[C@H]1c1ccc(CO)cc1 0.426
NC(=O)N1C(=O)C2C(C1=O)C1C=C(CCCO)C2C(c2cccs2)N1Cc1cccc(OC(F)(F)F)c1 (stereo not drawn) 1.42
COc1ccc(NC(=O)O[C@H]2[C@H](OC(=O)Nc3ccccc3)[C@@H](OC(=O)Nc3ccccc3)[C@@H](OC)O[C@@H]2CO)cc1 0.463
